The nature of assay [1]: potentiators of IFN-gamma STAT1 reporter activity – cell-based, HTS, luciferase reporter, confirmation (AID 1262;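 active means activation above a set limit carried over from the earlier primary STAT1 screen, cut at about 140% in these data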;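 further: simple ratio to median IFN-gamma plus DMSO wells so 0% means no light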). Particulars: NIH 3T3 STAT1-luciferase reporter, IFN-gamma potentiation, luminescence; at 5.7 µM; stronger effect = higher value; 100% = IFN-gamma EC80 alone, no compound.
Assay [2] can be described thus: enhancement of NF-kB transcriptional signalling – cell-based, HEK293T, luciferase luminescence, TNF-alpha, counter-screen for STAT1 activator project (AID 1306;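 active means activation above the mean of solvent-only control wells plus 3 SD, set per campaign, cut at about 130% in these data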;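 further: TNF-alpha given at a submaximal dose yielding about 80% of full reporter signal; values are well signal over median control so 100% means no change and 0% no light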). Particulars: HEK293T NF-kB luciferase reporter, TNF-alpha stimulated, at 5.7 µM, stronger effect = higher value, 100% = TNF-alpha with vehicle only.
For assay [3], the target named is Signal transducer and activator of transcription 3 (Homo sapiens) (UniProt P40763). Put plainly: enhancers of IL-6 STAT3 transcription – U3A cells, luciferase, luminescence, counter-screen for STAT1 activator project, confirmation (AID 1316;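 active means activation above the solvent-only control well mean plus 3 SD, set per plate batch, cut at about 110% in these data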;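 further: 0% = no luminescence and 100% = median IL-6 plus DMSO wells; higher means more STAT3 reporter activation so hits are non-selective activators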). As to conditions: U3A cells STAT3-luciferase reporter, IL-6, luminescence; at 5.7 µM; stronger effect = higher value; 100 = IL-6 alone, no compound effect; cells lack STAT1.

Assay [4] deals with TLR4-MyD88 interaction (human), BLA complementation. Put plainly: disruptors of TLR4 binding to MyD88 – cell-based, HeLa CL3-4, BLA complementation, FRET ratio, confirmation (AID 941;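 active means mean inhibition across three repeat runs above about 25% carried over from the earlier screen, limit read from the data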;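 further: plate controls were DMSO only for no effect and clavulanic acid blocking BLA at full dose for full effect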). Particulars: CCF4 FRET ratio, at 8.4 µM, stronger effect = higher value.
A short description of assay [5]: BLA reporter interference in HeLa cells – cell-based, full-length BLA, CCF4 FRET ratio, artefact control for TLR4-MyD88 binding inhibitor project, confirmation (AID 1237).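 Further: HeLa cells stably expressing beta-lactamase reporter as counterscreen for TLR4-MyD88 inhibitors; 0% = DMSO and 100% = clavulanic acid full inhibition.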 As to conditions: at 8.4 µM, stronger effect = higher value.
Assay [6] concerns the target Galanin receptor type 2 (Homo sapiens) (UniProt O43603). Kind of assay: blockers of human galanin receptor 2 – cell-based, confirmation (AID 866; in the data active means inhibition above about 27%;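 further: cells stimulated with galanin at about its EC80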). Particulars: GALR2-expressing cells, antagonist mode, at 4 µM, stronger effect = higher value.
Assay [7] can be described thus: nonspecific BLA reporter inhibition – CHO NFAT-bla cells, FRET readout, counter-screen for GALR2 antagonist project, confirmation (AID 867;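 active means inhibition above the mean inhibition across tested compounds plus 3 SD, cut at about 27% in these data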;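 further: 0% = 500 nM thapsigargin stimulated wells and 100% = unstimulated BSA only wells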). As to conditions: beta-lactamase FRET, thapsigargin-stimulated, at 4.2 µM, stronger effect = higher value.
The target of assay [8] is Toll-like receptor 9 (Homo sapiens) (UniProt Q9NR96). Put plainly: disruptors of TLR9 binding to MyD88 – cell-based, CHO, BLA complementation, fluorescence, triplicate, confirmation (AID 540250;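 active means mean inhibition across three repeats above about 21% taken from the earlier screen, limit read from the data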;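 further: blue over green emission ratio reports constitutive TLR9 MyD88 association via BLA complementation; 0% = DMSO vehicle wells and 100% = clavulanate BLA inhibitor wells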). As to conditions: CCF4 FRET ratio, at 4.98 µM, stronger effect = higher value.
Assay [9] in a line: BLA reporter readout interference – cell-based, fluorescence, artefact control for TLR9-MyD88 binding inhibitor project (AID 540251;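 active means mean inhibition above a 50% cutoff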;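 further: counterscreen of TLR9-MyD88 hits on CMV-driven BLA in CHO-K1 cells; 0% = DMSO alone and 100% = clavulanate blocking BLA; higher means less blue over green ratio so more BLA blockade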). As to conditions: CHO-BLA cells, CCF4 FRET ratio, at 4.98 µM, stronger effect = higher value.
A short description of assay [10]: CHO cell viability loss – luminescence, single concentration, cytotoxicity control for TLR9-MyD88 binding inhibitor project (AID 588336; in the data active means inhibition above about 11%). Particulars: TLR9-MyD88 CHO cells cytotoxicity, at 4.98 µM, stronger effect = higher value.
Assay [11] has as its target Receptor-interacting serine/threonine-protein kinase 2 (Homo sapiens) (UniProt O43353). Put plainly: inhibitors of RIPK2 association with NOD2 – fluorescence, CHO cells, BLA complementation, triplicate, confirmation (AID 624370;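 active means mean inhibition across replicates above a set limit taken from the earlier primary screen, cut at about 21% in these data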;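 further: 0% = DMSO-only wells and the high end = clavulanate BLA-blocked wells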). As to conditions: CCF4 FRET, at 4.98 µM, stronger effect = higher value.
Assay [12] in a line: BLA reporter readout interference – cell-based, CHO-K1 CMV-bla, CCF4 FRET, fluorescence, artefact control for NOD2-RIPK2 interaction inhibitor project, confirmation (AID 624371;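 active means mean inhibition above the low-control mean inhibition plus three low-control SD, cut at about 11% in these data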;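 further: 0% = DMSO only wells and 100% = clavulanate high control wells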). As to conditions: CCF4 FRET ratio, counterscreen, at 4.98 µM, stronger effect = higher value.
For assay [13], the target named is Sphingosine 1-phosphate receptor 4 (Homo sapiens) (UniProt O95977). Kind of assay: blockers of human S1P4 signalling – cell-based, confirmation (AID 1524; in the data active means inhibition above about 30%). Particulars: S1P4-expressing cell line, antagonist mode, reporter read-out; at 4.98 µM; stronger effect = higher value.
Assay [14] deals with Sphingosine 1-phosphate receptor 1 (Homo sapiens) (UniProt P21453). Kind of assay: blockade of human S1P1 receptor – cell-based, counter-screen for S1P4 antagonist project (AID 1564; in the data active means inhibition above about 40%;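 further: receptor stimulated with S1P near its EC80; 0% = agonist stimulated wells and 100% = vehicle only wells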). As to conditions: cell-based S1P1 antagonist counterscreen, at 4.98 µM, stronger effect = higher value.
Assay [15] addresses Protein-arginine deiminase type-4 (Homo sapiens) (UniProt Q9UM07). Put plainly: protein arginine deiminase 4 blockade, retest – biochemical, fluorescence polarization, confirmation (AID 488796;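 active means mean inhibition across replicates above the hit cutoff set by the earlier primary screen, cut at about 15% in these data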;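 further: inhibitors block active-site labeling by the probe so polarization falls; 0% = PAD4 with probe and DMSO and 100% = probe without PAD4 enzyme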). As to conditions: recombinant PAD4, RCA probe fluorescence polarization; at 6.36 µM; stronger effect = higher value.
In assay [16] the target is Photoreceptor-specific nuclear receptor (Homo sapiens) (UniProt Q9Y5X4). Kind of assay: retest of NR2E3-NCOR disrupting agonists – cell-based, luminescence, CHO-S two-hybrid, confirmation (AID 624378;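 active means average inhibition above a cutoff equal to the mean inhibition of all tested compounds plus one SD, cut at about 70% in these data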;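 further: 0% = DMSO in NR2E3 cells and 100% = DMSO in cells lacking NR2E3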). Particulars: CHO-S mammalian two-hybrid NR2E3-NCOR, luciferase luminescence; at 3.98 µM; stronger effect = higher value.
Assay [17] can be described thus: nonselective effects on VP16 transactivation – cell-based, luminescence, CHO-S, high throughput, counter-screen for NR2E3 agonist project, confirmation (AID 624379;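 active means mean inhibition above a cutoff equal to the average over all tested compounds plus one standard deviation, cut at about 70% in these data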;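 further: 0% = DMSO with VP16-transfected cells and 100% = DMSO with cells lacking VP16; higher means less reporter light so more repression of VP16 activity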). As to conditions: CHO-S GAL4-VP16 luciferase reporter, at 3.98 µM, stronger effect = higher value.
Assay [18] in a line: StAR promoter reporter inhibitors, counter-screen for LRH-1 inverse agonist project, cell-based, luminescence, high throughput (AID 651611; in the data active means inhibition above about 28%). Particulars: StAR promoter luciferase reporter counterscreen, at 3.6 µM, stronger effect = higher value.
For assay [19], the target named is Nuclear receptor subfamily 5 group A member 2 (Homo sapiens) (UniProt O00482). Put plainly: NR5A2 activity suppression in reporter cells – cell-based, luminescence, confirmation (AID 651613; in the data active means inhibition above about 42%;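 further: HEK293T cells co-transfected with LRH-1 and StAR promoter luciferase reporter; 0% = vehicle wells and 100% = parental cells lacking receptor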). As to conditions: cell-based LRH-1 luciferase reporter, inverse agonism; at 3.6 µM; stronger effect = higher value.
For assay [20], the target named is Steroidogenic factor 1 (Homo sapiens) (UniProt Q13285). Kind of assay: inverse agonism at SF1 nuclear receptor – cell-based, luminescence, high throughput, counter-screen for LRH-1 inverse agonist project (AID 651614; in the data active means inhibition above about 44%;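 further: cells cotransfected with StAR promoter reporter and SF1 expression vector; 0% = vehicle on cells with receptor and 100% = vehicle on cells lacking receptor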). As to conditions: cell-based SF1 luciferase reporter, at 3.6 µM, stronger effect = higher value.
A short description of assay [21]: compounds suppressing VP16-driven luciferase signal – cell-based, luminescence, high throughput, counter-screen for LRH-1 inverse agonist project (AID 651615; in the data active means inhibition above about 33%). Particulars: Gal4-VP16 luciferase reporter cells, at 3.6 µM, stronger effect = higher value.
Assay [22] has as its system transactivating tegument protein VP16 (Human herpesvirus 1). Put plainly: compounds suppressing VP16-driven luciferase signal – cell-based, luminescence, single concentration, counter-screen for SRC2 inhibitor project (AID 652007; in the data active means inhibition above about 36%). As to conditions: cell-based VP16 transactivation luciferase reporter, at 8.9 µM, stronger effect = higher value.
The target of assay [23] is Nuclear receptor coactivator 2 (Homo sapiens) (UniProt Q15596). Put plainly: inhibition of GAL4-SRC2 driven luciferase expression – cell-based, luminescence, HEK293, triplicate, confirmation (AID 652008;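 active means mean inhibition above 46.5%, the solvent-only control mean plus 3 SD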;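 further: 0% = DMSO-treated cells and 100% = Gossypol at 36 µM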). Particulars: HEK293 GAL4-SRC2 luciferase reporter, at 8.9 µM, stronger effect = higher value.
A short description of assay [24]: VP16-driven transactivation reporter suppression – cell-based, luminescence, HEK293, counter-screen for COUP-TFII antagonist project (AID 687007; in the data active means inhibition above about 13%). As to conditions: HEK293 Gal4-VP16 luciferase reporter, at 8.5 µM, stronger effect = higher value.
For assay [25], the target named is COUP transcription factor 2 (Homo sapiens) (UniProt P24468). Put plainly: retest of COUP-TFII reporter suppressors – cell-based, luciferase reporter, HEK293, triplicate, confirmation (AID 687008;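 active means mean inhibition over three repeats above a set limit taken from the earlier primary screen, cut at about 38% in these data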;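 further: 100% = cells given the luciferase reporter alone without the COUP-TF2 vector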). As to conditions: HEK293 NGFI-A luciferase reporter, luminescence; at 8.5 µM; stronger effect = higher value.

Values without a mark were called inactive. This is one part of the list. Active and inactive are the calls of the source.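 How the source made its calls, unless noted: active means mean inhibition over three repeats above about 26% taken from the earlier screen (limit read from the data); inactive means the rest.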

Sequence of Toll-like receptor 9 (Homo sapiens) (Q9NR96 whole entry, looked up): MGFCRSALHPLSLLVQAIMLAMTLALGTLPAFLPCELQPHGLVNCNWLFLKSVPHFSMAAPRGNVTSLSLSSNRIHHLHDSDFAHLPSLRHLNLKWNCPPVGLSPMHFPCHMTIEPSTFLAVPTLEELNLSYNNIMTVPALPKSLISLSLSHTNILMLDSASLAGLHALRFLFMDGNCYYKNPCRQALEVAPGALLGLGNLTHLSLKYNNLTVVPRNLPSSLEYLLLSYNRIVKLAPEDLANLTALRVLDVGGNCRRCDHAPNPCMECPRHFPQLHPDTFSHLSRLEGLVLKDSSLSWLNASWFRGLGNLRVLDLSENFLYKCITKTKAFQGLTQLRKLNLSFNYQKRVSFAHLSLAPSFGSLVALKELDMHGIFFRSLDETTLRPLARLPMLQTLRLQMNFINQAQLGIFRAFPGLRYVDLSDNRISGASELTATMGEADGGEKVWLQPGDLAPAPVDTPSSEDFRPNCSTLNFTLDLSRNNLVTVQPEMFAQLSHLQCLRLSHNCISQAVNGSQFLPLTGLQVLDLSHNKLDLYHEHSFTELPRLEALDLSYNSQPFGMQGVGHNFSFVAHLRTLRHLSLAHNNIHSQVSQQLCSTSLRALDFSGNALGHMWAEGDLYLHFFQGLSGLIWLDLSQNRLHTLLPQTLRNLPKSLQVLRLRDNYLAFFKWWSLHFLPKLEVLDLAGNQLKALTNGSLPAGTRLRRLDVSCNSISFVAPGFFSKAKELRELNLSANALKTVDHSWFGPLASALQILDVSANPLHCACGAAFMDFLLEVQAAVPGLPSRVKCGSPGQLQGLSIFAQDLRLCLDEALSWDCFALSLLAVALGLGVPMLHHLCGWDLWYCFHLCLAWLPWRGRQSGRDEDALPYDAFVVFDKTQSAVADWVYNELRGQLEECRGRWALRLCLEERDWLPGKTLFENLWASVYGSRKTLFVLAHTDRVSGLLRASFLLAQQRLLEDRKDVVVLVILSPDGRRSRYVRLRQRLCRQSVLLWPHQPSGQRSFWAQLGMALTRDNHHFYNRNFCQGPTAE
Sequence of Receptor-interacting serine/threonine-protein kinase 2 (Homo sapiens) (O43353 whole entry, looked up): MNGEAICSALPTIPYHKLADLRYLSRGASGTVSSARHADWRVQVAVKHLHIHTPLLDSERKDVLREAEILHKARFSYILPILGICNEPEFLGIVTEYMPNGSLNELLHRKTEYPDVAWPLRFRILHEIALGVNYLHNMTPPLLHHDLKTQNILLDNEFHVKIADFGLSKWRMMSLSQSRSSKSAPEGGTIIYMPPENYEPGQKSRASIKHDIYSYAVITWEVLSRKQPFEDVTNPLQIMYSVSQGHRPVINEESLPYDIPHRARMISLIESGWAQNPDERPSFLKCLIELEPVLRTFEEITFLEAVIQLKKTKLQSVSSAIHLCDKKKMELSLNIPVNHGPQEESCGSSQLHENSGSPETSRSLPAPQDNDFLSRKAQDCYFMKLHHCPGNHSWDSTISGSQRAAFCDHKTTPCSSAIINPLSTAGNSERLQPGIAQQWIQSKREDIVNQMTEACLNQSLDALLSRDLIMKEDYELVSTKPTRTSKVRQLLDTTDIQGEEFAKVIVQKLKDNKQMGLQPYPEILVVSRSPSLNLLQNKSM
Sequence of Photoreceptor-specific nuclear receptor (Homo sapiens) (Q9Y5X4 whole entry, looked up): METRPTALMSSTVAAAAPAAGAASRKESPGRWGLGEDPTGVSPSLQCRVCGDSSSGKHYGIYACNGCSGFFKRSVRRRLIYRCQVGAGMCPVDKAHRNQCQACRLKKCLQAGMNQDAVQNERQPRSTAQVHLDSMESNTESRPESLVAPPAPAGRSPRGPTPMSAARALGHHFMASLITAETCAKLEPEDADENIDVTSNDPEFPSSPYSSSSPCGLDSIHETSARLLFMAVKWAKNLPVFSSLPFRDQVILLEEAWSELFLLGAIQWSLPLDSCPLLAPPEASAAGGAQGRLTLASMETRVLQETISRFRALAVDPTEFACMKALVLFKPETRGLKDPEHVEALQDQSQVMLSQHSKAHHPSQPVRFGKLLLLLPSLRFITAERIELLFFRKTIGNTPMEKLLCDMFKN
Sequence of Galanin receptor type 2 (Homo sapiens) (O43603 whole entry, looked up): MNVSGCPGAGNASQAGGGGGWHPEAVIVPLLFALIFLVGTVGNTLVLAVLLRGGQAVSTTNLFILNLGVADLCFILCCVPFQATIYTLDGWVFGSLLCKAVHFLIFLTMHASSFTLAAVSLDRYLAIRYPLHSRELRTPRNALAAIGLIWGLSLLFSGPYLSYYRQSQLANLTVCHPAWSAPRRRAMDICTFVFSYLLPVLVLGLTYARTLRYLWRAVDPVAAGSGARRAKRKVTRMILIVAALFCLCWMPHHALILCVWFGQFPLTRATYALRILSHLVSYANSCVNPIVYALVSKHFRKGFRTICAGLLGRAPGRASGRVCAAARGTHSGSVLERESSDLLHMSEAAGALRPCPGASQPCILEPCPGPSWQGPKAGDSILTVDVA
Sequence of Protein-arginine deiminase type-4 (Homo sapiens) (Q9UM07 whole entry, looked up): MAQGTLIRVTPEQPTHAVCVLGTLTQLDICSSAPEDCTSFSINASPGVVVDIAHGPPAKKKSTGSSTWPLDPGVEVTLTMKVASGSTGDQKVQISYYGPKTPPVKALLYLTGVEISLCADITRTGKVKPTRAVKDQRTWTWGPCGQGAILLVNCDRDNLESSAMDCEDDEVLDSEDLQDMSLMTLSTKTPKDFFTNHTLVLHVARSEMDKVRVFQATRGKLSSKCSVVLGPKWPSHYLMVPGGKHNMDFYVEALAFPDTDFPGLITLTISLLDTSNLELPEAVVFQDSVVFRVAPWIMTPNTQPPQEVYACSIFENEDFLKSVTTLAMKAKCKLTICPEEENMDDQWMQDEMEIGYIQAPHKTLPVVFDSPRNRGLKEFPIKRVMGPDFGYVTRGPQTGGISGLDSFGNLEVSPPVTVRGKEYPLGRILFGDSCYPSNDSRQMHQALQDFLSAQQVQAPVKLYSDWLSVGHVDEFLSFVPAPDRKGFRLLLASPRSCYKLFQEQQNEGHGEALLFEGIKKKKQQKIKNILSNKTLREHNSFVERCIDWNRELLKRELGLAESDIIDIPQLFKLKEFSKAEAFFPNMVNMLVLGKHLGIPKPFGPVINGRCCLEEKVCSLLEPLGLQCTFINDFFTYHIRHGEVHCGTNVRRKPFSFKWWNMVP
Sequence of COUP transcription factor 2 (Homo sapiens) (P24468 whole entry, looked up): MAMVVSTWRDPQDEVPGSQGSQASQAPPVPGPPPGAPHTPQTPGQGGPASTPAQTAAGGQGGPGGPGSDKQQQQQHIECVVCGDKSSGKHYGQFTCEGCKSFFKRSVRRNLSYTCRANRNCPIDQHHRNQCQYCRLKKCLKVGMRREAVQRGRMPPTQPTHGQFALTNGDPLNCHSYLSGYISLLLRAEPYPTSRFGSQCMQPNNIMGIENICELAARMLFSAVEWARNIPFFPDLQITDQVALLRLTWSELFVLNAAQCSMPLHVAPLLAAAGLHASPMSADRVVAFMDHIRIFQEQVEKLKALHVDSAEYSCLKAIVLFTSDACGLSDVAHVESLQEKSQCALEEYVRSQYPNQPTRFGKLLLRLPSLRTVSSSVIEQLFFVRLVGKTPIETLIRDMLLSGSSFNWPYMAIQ
Sequence of Nuclear receptor coactivator 2 (Homo sapiens) (Q15596 whole entry, looked up, the tested form may be a part): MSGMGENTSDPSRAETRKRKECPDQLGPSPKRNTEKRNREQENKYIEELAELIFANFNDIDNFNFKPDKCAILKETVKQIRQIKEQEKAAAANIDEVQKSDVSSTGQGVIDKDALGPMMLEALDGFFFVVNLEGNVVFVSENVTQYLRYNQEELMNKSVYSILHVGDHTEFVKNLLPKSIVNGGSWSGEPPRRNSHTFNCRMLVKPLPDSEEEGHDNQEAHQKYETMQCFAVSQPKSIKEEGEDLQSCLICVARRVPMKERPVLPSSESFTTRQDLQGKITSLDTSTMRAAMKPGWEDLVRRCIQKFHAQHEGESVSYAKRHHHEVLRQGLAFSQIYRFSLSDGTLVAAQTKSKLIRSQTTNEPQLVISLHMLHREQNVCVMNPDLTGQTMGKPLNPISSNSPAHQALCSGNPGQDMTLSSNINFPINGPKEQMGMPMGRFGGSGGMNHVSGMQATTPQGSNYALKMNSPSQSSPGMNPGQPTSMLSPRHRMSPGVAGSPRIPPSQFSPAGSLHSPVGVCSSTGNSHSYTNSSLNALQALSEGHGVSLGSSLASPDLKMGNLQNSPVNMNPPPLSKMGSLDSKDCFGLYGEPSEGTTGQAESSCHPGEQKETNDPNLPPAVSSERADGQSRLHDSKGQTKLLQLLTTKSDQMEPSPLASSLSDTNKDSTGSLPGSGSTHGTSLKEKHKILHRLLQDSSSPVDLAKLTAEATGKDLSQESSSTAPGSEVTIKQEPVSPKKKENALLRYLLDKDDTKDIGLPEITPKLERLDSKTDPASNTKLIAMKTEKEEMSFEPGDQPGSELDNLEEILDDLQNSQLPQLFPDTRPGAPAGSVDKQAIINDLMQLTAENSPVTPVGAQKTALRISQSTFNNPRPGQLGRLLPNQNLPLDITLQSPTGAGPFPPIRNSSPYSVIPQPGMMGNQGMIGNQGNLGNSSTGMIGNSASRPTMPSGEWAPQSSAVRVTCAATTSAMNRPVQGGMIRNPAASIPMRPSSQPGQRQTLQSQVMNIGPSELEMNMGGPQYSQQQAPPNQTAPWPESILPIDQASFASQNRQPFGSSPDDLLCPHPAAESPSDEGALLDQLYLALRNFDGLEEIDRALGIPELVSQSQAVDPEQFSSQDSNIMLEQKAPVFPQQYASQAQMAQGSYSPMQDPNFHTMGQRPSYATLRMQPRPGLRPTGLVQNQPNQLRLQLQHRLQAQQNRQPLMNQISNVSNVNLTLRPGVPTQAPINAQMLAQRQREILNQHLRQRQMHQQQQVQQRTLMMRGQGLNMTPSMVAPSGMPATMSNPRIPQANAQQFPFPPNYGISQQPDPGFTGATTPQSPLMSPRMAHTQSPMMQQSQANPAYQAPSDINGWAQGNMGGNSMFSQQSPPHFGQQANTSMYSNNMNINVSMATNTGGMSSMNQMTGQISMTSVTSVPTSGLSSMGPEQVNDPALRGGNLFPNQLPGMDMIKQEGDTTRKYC

For the compound `Cc1cccc(-c2noc(-c3ccc(F)cc3)n2)c1`, the activation (% of control) in assay [1] was 222% (active); in [2] it was 133%; in assay [3], 119% (active).
Turning to `COC(=O)Cc1cc(=O)n(-c2nc3ccccc3s2)[nH]1`, the inhibition in [4] was -4.76%; in assay [5] it was 4.99%.
As for `COc1ccccc1N1N=C(c2cccs2)CC1c1ccccc1` (centres undefined), the inhibition in assay [6] was 27.9% (active); in assay [7] it was 39.8% (active); in [4], 36% (active); in assay [5], 70% (active); in [8], 32.9% (active); in [9], 43.5%. The results for the inhibition in assay [10], in assay [11] and in assay [12] were 2.88%, 51.8% (active) and 65.6% (active), respectively.
With `O=C(Nc1ccccc1Cl)/C(Cl)=C(\Cl)S(=O)c1ccccc1` (centres undefined), the inhibition is 11.5% in assay [4]; 14.5% in assay [5]; 117% (active) in assay [13]; 39.3% in assay [14]; 14.2% in assay [15]; 39.3% (active) in assay [8]. In addition, the inhibition in assay [9] was 24.5%; in [10] it was 96.4% (active); in [11], 78.8% (active); in assay [12] it was 37.3% (active); in assay [16], 90.1% (active); in assay [17], 47.4%. The inhibition was 57.7% (active) in assay [18]; 88.7% (active) in [19]; 80.1% (active) in assay [20]; 80.8% (active) in assay [21]; 94.7% (active) in [22]; 95.9% (active) in assay [23]. Besides, the inhibition in assay [24] is 78.8% (active); in assay [25], 101% (active).
